Experiment [1] deals with Nuclear receptor coactivator 3 (Homo sapiens) (UniProt Q9Y6Q9). The experiment can be described thus: SRC3 coactivator transcriptional activity inhibitors, confirmation, cell-based, luminescence, quadruplicate (AID 588792;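 active = mean inhibition over 43.08%, the solvent-only control mean plus 3 SD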;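 also: 0% = DMSO treated cells and 100% = gossypol at 36 µM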). As to conditions: HEK293 GAL4-SRC3 luciferase reporter, at 3.6 µM, stronger effect = higher value. (In general: A reporter such as luciferase makes a cellular process visible.)

Experiment [2] has as its system transactivating tegument protein VP16 (Human herpesvirus 1), Gal4-VP16 luciferase reporter. The experiment can be described thus: VP16 transactivation inhibitors, counter-screen for SRC3 inhibitor project, cell-based, luminescence, high throughput (AID 588794; in the data active = inhibition above about 30%). The settings on record: mammalian cells, VP16-driven luciferase reporter luminescence; at 3.6 µM; stronger effect = higher value. (In general: The purpose of a counterscreen is to sort out artefacts and off-target activity.)

The target in experiment [3] is Nuclear receptor coactivator 1 (Homo sapiens) (UniProt Q15788). In words: SRC1 coactivator transcriptional activity inhibitors, confirmation, cell-based, luminescence, quadruplicate (AID 588820;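 active = mean inhibition above 46.68%, the untreated control wells mean plus 3 SD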;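 also: 0% = DMSO wells and 100% = gossypol 36 µM treated wells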). As to conditions: HEK293 GAL4-SRC1 luciferase reporter, at 3.6 µM, stronger effect = higher value.
The nature of experiment [4]: VP16 transactivation inhibitors, counter-screen for SRC1 inhibitor project, cell-based, luminescence, high throughput (AID 588824). The settings on record: cell-based VP16 transactivation luciferase luminescence; at 3.6 µM; stronger effect = higher value.

Molecules are shown by their SMILES. A number with no mark means an inactive call. Active and inactive are the calls of the source. Rule as the data show it, unless noted: active = inhibition above about 25%; inactive = the rest.

Chain of Nuclear receptor coactivator 1 (Homo sapiens) (Q15788 whole entry, looked up, the tested form may be a part): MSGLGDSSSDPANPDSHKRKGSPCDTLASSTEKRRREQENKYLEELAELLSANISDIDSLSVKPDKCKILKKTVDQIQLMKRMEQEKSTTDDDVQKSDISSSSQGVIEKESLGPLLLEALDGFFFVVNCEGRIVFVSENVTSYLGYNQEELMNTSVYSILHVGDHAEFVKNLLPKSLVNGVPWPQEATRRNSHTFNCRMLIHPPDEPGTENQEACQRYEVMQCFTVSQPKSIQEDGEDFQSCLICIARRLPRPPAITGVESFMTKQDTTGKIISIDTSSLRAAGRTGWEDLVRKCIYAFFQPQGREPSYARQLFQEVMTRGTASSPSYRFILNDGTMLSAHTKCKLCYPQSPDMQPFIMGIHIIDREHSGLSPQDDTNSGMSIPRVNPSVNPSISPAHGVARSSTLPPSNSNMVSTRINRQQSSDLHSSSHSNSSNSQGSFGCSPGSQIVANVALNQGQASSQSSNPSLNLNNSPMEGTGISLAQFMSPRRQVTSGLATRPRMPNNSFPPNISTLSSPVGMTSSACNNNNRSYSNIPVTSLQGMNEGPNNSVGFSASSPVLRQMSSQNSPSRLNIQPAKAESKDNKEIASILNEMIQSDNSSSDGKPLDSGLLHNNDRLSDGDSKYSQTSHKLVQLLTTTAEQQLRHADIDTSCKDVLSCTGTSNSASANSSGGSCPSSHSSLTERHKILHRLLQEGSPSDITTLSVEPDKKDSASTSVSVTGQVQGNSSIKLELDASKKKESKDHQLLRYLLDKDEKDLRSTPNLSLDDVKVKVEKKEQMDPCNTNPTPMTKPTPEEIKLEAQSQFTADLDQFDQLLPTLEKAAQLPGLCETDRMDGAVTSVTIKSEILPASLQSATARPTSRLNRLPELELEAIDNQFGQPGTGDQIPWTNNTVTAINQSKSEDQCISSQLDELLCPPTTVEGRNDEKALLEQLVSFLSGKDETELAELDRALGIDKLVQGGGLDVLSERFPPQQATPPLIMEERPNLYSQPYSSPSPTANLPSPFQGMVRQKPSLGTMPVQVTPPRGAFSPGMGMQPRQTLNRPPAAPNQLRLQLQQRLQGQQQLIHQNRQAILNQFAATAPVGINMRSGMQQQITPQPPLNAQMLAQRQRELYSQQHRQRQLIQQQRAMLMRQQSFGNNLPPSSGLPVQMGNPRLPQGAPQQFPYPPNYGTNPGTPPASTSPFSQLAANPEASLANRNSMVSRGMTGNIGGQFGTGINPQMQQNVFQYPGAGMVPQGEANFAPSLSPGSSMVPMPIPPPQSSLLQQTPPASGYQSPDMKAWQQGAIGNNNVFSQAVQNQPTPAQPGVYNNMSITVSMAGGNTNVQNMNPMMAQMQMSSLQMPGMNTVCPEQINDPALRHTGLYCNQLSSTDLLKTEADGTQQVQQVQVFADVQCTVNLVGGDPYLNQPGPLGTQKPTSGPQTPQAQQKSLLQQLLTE
Chain of Nuclear receptor coactivator 3 (Homo sapiens) (Q9Y6Q9 whole entry, looked up, the tested form may be a part): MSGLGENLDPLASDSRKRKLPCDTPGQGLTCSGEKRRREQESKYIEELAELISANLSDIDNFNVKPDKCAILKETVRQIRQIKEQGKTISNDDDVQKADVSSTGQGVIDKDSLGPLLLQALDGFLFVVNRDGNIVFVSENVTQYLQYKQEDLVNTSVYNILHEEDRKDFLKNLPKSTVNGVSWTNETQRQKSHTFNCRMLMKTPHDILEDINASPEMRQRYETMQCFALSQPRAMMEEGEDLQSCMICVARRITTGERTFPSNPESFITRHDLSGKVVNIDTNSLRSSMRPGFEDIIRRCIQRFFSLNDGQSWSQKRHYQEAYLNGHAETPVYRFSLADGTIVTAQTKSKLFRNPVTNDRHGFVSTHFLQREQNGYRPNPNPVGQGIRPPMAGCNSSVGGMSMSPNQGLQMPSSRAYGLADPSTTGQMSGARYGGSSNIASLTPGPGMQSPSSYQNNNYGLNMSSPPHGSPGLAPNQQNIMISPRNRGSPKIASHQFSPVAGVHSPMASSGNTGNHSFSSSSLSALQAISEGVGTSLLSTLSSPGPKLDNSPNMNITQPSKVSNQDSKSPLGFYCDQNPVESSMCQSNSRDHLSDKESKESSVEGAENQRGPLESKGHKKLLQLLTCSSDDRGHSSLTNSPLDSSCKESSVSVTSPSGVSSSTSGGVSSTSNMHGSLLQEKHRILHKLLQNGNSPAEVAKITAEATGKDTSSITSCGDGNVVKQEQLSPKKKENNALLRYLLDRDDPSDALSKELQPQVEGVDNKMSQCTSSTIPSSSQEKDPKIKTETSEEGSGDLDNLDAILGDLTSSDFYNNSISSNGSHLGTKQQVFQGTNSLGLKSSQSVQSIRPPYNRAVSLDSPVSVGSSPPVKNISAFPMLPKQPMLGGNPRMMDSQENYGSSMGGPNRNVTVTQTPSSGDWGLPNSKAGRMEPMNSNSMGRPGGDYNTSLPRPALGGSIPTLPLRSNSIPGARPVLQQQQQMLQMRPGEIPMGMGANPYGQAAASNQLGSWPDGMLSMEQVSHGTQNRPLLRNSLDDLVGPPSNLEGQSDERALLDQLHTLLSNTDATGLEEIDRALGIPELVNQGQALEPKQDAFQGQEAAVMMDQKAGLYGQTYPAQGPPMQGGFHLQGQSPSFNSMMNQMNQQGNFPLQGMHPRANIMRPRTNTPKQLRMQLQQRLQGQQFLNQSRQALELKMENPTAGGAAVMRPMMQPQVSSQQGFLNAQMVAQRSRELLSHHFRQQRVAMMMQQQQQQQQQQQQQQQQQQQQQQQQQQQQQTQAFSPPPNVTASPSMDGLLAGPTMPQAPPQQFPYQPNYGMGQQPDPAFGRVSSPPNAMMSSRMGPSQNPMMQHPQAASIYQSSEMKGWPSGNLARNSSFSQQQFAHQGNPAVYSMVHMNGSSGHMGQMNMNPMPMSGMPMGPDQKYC

By inhibition is commonly meant the relative decrease from the control value, in per cent. With `COc1ccc(-n2cc(-c3ccccc3)[n+]3c2CCCCC3)cc1`, the inhibition in experiment [1] was 24.8%; in experiment [2], 22%; in experiment [3], 16.8%; in experiment [4] it was 27.7% (active).
The corresponding values for `CCN(CC)S(=O)(=O)c1ccc(/C=C/C(=O)Nc2ccc(F)c(F)c2F)cc1` are -25.9%, 30.7% (active), 3.76% and 28.7% (active).
`Cc1ccc(-c2cc3c(N=O)c4ccccc4c-3n[nH]2)cc1`: the inhibition in experiment [1] is 66.2% (active); in experiment [2], 59.7% (active); in experiment [3], 30.2%; in experiment [4], 53% (active).
For `COc1cc(C(=O)N/N=C(\c2ccccc2)c2ccccn2)cc(OC)c1OC`, in that order: 32.9%, 23.2%, 28.5% and 21.9%.
The corresponding values for `O=C(CCl)N1N=C(c2ccco2)CC1c1cccs1` (configuration not stated) are 55.1% (active), 31.6% (active), 15.3% and 21.7%.
For `CC(C)(C)NC(=O)CSc1nc2ccc(NC(=O)CSc3nnnn3Cc3ccccc3)cc2s1`, the inhibition in experiment [1] is 0.03%; in experiment [2] it was 28.7%; in experiment [3] it was 3.45%; in experiment [4] it was 26.4% (active).
With `O=C(Nc1nc(-c2ccc(S(=O)(=O)N3CCOCC3)cc2)cs1)c1ccccc1`, the inhibition in experiment [1] is 0.95%; in experiment [2], 19%; in experiment [3], -17.1%; in experiment [4] it was 12.6%.
The corresponding values for `Cc1ccc2c(C)nc(Nc3nc(CSc4nc5ccccc5[nH]4)cc(=O)[nH]3)nc2c1` are 12.4%, 16.1%, -14.6% and 17.5%.
The corresponding values for `CCOC(=O)C(=Cc1ccccc1OC)C(=O)OCC` are 27.3%, 25.4%, 9.25% and 22.2%.
The corresponding values for `O=C(NCc1ccc(Cl)cc1)c1csc(-c2cccnc2)n1` are 13.6%, 16.3%, 10.2% and 7.38%.
For `O=C(Nc1ccc(S(=O)(=O)N2CCCCC2)cc1)c1ccc(CN2CCOCC2)cc1`, the inhibition was 15.9% in experiment [1], 46% (active) in experiment [2], -6% in experiment [3] and 47.1% (active) in experiment [4].
For `O=[N+]([O-])c1cccc(C=NNc2ccc3ccccc3n2)c1O`, in that order: -4.77%, -23.2%, -90.4% and -49.2%.
For `C=CCOc1ccccc1CNc1ccc2c(c1)OCCO2`, the inhibition in experiment [1] was 25.2%; in experiment [2], 12.4%; in experiment [3] it was -17.1%; in experiment [4], -30.1%.
For `O=C(N/N=C/c1cc(Cl)ccc1O)C(=O)Nc1ccccc1OC(F)(F)C(F)F`, in that order: 29.3%, 38.3% (active), 37.7% and 44.3% (active).
Turning to `Cc1ccc(C(=O)CSc2cnc3ccccc3n2)cc1C`, the inhibition in experiment [1] is -16.1%; in experiment [2] it was -33%; in experiment [3], -96.7%; in experiment [4], -68.1%.
With `c1nc(NCc2ccc3c(c2)OCO3)c2cc(-c3ccoc3)ccc2n1`, the inhibition is 70.4% (active) in experiment [1], 51.5% (active) in experiment [2], 54.8% (active) in experiment [3] and 45.4% (active) in experiment [4].
The corresponding values for `Cc1cc(=O)[nH]c(Nc2cccc(Br)c2)n1` are 22.7%, 23.7%, 34.2% and 24.4%.
As to `Nc1nc(=O)n(C2CC(O)C(CO)O2)cc1F` (configuration not stated), the inhibition was 58.5% (active) in experiment [1], 37.5% (active) in experiment [2], 57.2% (active) in experiment [3] and 40.9% (active) in experiment [4].
On to `COc1ccccc1N(C(=O)CCl)c1cn(C(C)=O)c2ccccc12`, for which the inhibition in experiment [1] was 52.2% (active); in experiment [2], 27%; in experiment [3] it was 27.2%; in experiment [4], 18.7%.
The corresponding values for `O=[N+]([O-])c1ccc(O)c(/C=N/Nc2ccc(Cl)nn2)c1` are 87.2% (active), 83.6% (active), 73.1% (active) and 82.2% (active).
The corresponding values for `Cc1cc(C(=O)COC(=O)c2cccc(NS(C)(=O)=O)c2)c(C)n1CC1CCCO1` (configuration not stated) are 19.3%, -22.1%, -46.9% and -54.4%.
`O=C(CCCOc1ccc(Cl)cc1Cl)N/N=C/c1ccccc1O`: the inhibition in experiment [1] is 26.1%; in experiment [2], 22.3%; in experiment [3], 29.5%; in experiment [4] it was 15.2%.
For the compound `CCOC(=O)c1cc2sccc2n1CC(=O)N1CCc2ccccc21`, the inhibition in experiment [1] is 43.4% (active); in experiment [2] it was 29.2%; in experiment [3], 31.8%; in experiment [4] it was 31.3% (active).
For `CCOC(=O)c1ccccc1OC(=O)NNc1ccccc1`, the inhibition in experiment [1] was 15.6%; in experiment [2], 46.1% (active); in experiment [3], 11.2%; in experiment [4], 38.8% (active).
For the compound `c1ccc(-c2noc(-c3ccc4ccccc4c3)n2)nc1`, the inhibition is 43.7% (active) in experiment [1], 19.2% in experiment [2], -79.6% in experiment [3] and 23.7% in experiment [4].
For `COc1cc(/C=C2\CC(C(C)(C)C)C/C(=C\c3cc(OC)c(OC)c(OC)c3)C2=O)cc(OC)c1OC` (configuration not stated), in that order: 58.4% (active), 19.3%, 19.8% and 18.4%.
The corresponding values for `COc1cccc(C(=O)Nc2nc(-c3ccc(S(=O)(=O)N4CCOCC4)cc3)cs2)c1` are 3.89%, 9.14%, -19.1% and -0.53%.
The corresponding values for `NC(=O)c1cc(Sc2ccccc2)nc2ccccc12` are 38%, 16.6%, 34.4% and 16%.
With `O=C(Nc1nc(-c2ccc(S(=O)(=O)N3CCCC3)cc2)cs1)C1COc2ccccc2O1` (configuration not stated), the inhibition is 7.31% in experiment [1], -0.16% in experiment [2], -8.23% in experiment [3] and -2.78% in experiment [4].
For `COc1ccc2[nH]c(=O)c(CN(CCN3CCCC3)C(=O)Nc3ccccc3Cl)cc2c1`, in that order: 31.9%, 20.4%, 36% and 18.6%.
For `O=C(NNC1=Nc2cccc3cccc1c23)c1ccccc1Br`, in that order: 19.4%, 22.2%, 14.2% and 17.2%.
As for `Cc1cccc(C)c1-c1ccc(CN2C(CC(C)C)C(=O)N(Cc3cn(CC4CCCCC4)nn3)CCS2(=O)=O)cc1` (configuration not stated), the inhibition in experiment [1] is 21.1%; in experiment [2], 21.2%; in experiment [3] it was 24.4%; in experiment [4], 22.6%.
For `c1cncc(CNc2ncnc3ccc(-c4ccoc4)cc23)c1`, in that order: 75.2% (active), 42.8% (active), 66% (active) and 47.8% (active).
With `Cc1ccc(CNc2ncnc3ccc(-c4ccoc4C)cc23)o1`, the inhibition was 58.8% (active) in experiment [1], 52% (active) in experiment [2], 62% (active) in experiment [3] and 50.9% (active) in experiment [4].
Regarding `COc1ccc(-c2cn[nH]c2C)cc1OC`, the inhibition in experiment [1] is 21.1%; in experiment [2] it was 10.4%; in experiment [3], 12.1%; in experiment [4], 10.7%.
On to `COc1cccc(/C=N/NC(=O)C(=O)Nc2ccccc2OC(F)(F)C(F)F)c1O`, for which the inhibition in experiment [1] was 36.3%; in experiment [2] it was 38% (active); in experiment [3], 33.3%; in experiment [4] it was 23.4%.
Turning to `CCOC(=O)c1c(C)c2c(=O)[nH]cnc2n1-c1ccccc1`, the inhibition in experiment [1] was 51.5% (active); in experiment [2], 36.8% (active); in experiment [3], 59.9% (active); in experiment [4], 39.9% (active).
As for `COc1ccc(-c2csc(NC(=O)C3CCN(c4ncnc5sc(C)c(C)c45)CC3)n2)cc1OC`, the inhibition in experiment [1] is 24.1%; in experiment [2], 58.1% (active); in experiment [3], 23.8%; in experiment [4] it was 52.6% (active).
For `O=C(Nc1nc(-c2ccccc2)cs1)c1ccc(N2CCOCC2)c([N+](=O)[O-])c1`, the inhibition in experiment [1] is 56.2% (active); in experiment [2], 61.4% (active); in experiment [3], 15.3%; in experiment [4], 64.8% (active).
As for `OCCN1CCN(C(=S)c2ccc(-c3ccccc3)cc2)CC1`, the inhibition is 35.6% in experiment [1], 4.96% in experiment [2], 36.8% in experiment [3] and 6.4% in experiment [4].
As for `CCN(CC)CCNC(=O)c1ccc2c(c1NCCO)C(=O)c1ccccc1C2=O`, the inhibition is -15.3% in experiment [1], -1.86% in experiment [2], -19.2% in experiment [3] and -8.97% in experiment [4].
`N=c1c2c(-c3ccccc3)c(-c3ccccc3)n(Cc3ccco3)c2ncn1CCCO`: the inhibition was 26.8% in experiment [1], 52.6% (active) in experiment [2], 36.9% in experiment [3] and 51.3% (active) in experiment [4].
The corresponding values for `NC(=O)c1sc2nccc(Nc3ccccc3)c2c1N` are 70.9% (active), 47.7% (active), 53.8% (active) and 39.8% (active).
For `O=c1[nH]c(=O)n(C2OC(CO)C(O)C2O)cc1F` (configuration not stated), in that order: 57.4% (active), 58.5% (active), 26.9% and 57.2% (active).
For `Nc1ccc(Cn2ccc3c4c(N)nc(N)nc4ccc32)cc1`, in that order: 66.1% (active), 32% (active), 67.7% (active) and 36.9% (active).
As to `CN(CC1CCCO1)S(=O)(=O)c1ccc(C(=O)Nc2nc3cc4c(cc3s2)OCO4)cc1` (configuration not stated), the inhibition was 14.7% in experiment [1], 39.8% (active) in experiment [2], 0.14% in experiment [3] and 39.8% (active) in experiment [4].
As for `Cc1cc(C)nc(/N=C(\N)Nc2ccc(-c3ccccc3)cc2)n1`, the inhibition in experiment [1] is 9.37%; in experiment [2], 33.3% (active); in experiment [3] it was 21.7%; in experiment [4] it was 30.1% (active).
The corresponding values for `Cc1ccc(NC(=O)NC2CC(=O)N(c3ccc4c(c3)OCCO4)C2)cc1C` (configuration not stated) are 41.9%, 33.8% (active), 46% and 20.9%.
For `O=C(CSC1=NCCS1)Nc1ccnc2ccccc12`, in that order: 28.1%, 37.7% (active), 27.5% and 37.9% (active).
Turning to `COC(=O)c1cc(Cl)cc(Cl)c1OS(=O)(=O)N(C)C`, the inhibition was -11.6% in experiment [1], -46.8% in experiment [2], -212% in experiment [3] and -59.6% in experiment [4].
As to `Cc1ccc(C(=O)Nc2nc(-c3ccccn3)cs2)cc1S(=O)(=O)N1CCOCC1`, the inhibition in experiment [1] was 17%; in experiment [2] it was 29%; in experiment [3], 13.8%; in experiment [4] it was 35.8% (active).
Regarding `CC(=O)c1ccc(Nc2ncnc3ccc(Br)cc23)cc1`, the inhibition in experiment [1] was 49.5% (active); in experiment [2], 39.7% (active); in experiment [3], 56.4% (active); in experiment [4], 37.8% (active).
Take `NC(=O)C(C(=O)/C=C/c1ccc(Cl)cc1)=C1SCCS1`: the inhibition is 29.4% in experiment [1], 36.6% (active) in experiment [2], 30.9% in experiment [3] and 33.8% (active) in experiment [4].
